Experimental data: PubChem BioAssay AID504617 (Sanford-Burnham Center for Chemical Genomics, 2011)
The other results are listed elsewhere or left out. Activity calls are given as the source filed them.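 How the source made its calls: active means mean activity change at or below -40%, meaning activation of 40% or more, at 20 µM; inactive means the rest.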

Molecular target: Apoptotic protease-activating factor 1 (Homo sapiens) (UniProt O14727)
Assay: enhancers of apoptosome-driven caspase-3 activity – biochemical, fluorescence, DEVD-Rh110, 20 µM, confirmation (AID 504617)
Conditions: reconstituted apoptosome caspase-3 activity, at 20 µM, stronger effect = lower value

Chain of Apoptotic protease-activating factor 1 (Homo sapiens) (O14727 whole entry, looked up): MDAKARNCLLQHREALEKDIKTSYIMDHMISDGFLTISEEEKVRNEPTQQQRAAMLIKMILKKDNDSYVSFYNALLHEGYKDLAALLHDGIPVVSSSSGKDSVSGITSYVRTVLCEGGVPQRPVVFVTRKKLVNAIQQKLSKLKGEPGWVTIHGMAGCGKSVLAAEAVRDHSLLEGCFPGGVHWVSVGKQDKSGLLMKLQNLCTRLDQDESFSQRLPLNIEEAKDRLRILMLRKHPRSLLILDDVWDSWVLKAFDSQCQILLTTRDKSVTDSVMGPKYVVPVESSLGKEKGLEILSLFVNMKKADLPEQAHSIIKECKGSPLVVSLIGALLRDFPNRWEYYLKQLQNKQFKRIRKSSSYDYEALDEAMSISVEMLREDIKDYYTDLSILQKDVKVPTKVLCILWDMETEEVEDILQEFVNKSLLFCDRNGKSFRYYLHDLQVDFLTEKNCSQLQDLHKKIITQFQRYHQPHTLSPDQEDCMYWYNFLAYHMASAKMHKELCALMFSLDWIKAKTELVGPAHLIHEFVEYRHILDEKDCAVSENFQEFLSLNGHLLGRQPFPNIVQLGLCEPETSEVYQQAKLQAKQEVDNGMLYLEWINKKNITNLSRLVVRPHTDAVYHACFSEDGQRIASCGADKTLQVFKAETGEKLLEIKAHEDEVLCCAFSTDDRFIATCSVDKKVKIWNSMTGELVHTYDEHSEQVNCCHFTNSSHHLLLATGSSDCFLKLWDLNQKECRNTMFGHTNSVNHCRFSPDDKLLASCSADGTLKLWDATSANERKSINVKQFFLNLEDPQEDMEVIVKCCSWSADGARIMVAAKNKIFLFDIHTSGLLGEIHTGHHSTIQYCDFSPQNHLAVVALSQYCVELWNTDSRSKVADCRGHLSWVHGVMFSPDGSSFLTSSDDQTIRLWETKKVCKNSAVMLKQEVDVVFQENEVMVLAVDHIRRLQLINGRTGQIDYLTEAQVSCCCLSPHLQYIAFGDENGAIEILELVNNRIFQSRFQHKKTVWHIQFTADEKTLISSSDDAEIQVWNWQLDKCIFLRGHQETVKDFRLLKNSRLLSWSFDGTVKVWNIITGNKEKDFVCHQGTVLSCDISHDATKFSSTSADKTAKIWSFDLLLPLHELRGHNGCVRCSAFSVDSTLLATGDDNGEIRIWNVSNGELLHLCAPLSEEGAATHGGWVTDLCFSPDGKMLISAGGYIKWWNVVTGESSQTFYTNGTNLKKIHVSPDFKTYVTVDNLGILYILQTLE

Activity change, negative = activation, active:
C=CC1=C(C(=O)O)N2C(=O)[C@@H](NC(=O)/C(=N\OCC(=O)O)c3csc(N)n3)[C@H]2SC1 -114%

Activity change, negative = activation, inactive:
Brc1ccc(/C=N/N2CCN(C3c4ccccc4-c4ccccc43)CC2)s1 4.14%
COc1ccc(S(=O)(=O)N2CCCCC2)cc1NC(=O)c1cc([N+](=O)[O-])ccc1N1CCOCC1 13.5%
Cc1cc(NC(=O)c2cccc(N3C(=O)CCC3=O)c2)no1 4.77%
COc1cccc(C(=O)Nc2ccc(N3CCCC3)cc2)c1 7.29%
C=CCNC(=O)c1ccc(C)c(Br)c1 5.25%
Nc1cc(C(F)(F)F)ccc1N1CCOCC1 16.7%
CC(=O)NC(=S)NNC(=O)c1ccc(Br)cc1 17.7%
COc1cc(C2C(C#N)=C(N)Oc3n[nH]c(-c4ccccn4)c32)cc(OC)c1OC (stereo unspecified) 16.8%
O=c1[nH]c2c(c(=O)n1Cc1ccccc1)CCC2 11%
CC1COc2ccccc2N1C(=O)c1cccnc1Cl (stereo unspecified) 6.25%
CC(C)N1CCC(NC(=O)Nc2ccccc2)CC1 9.51%
COc1ccc(C2CC(c3ccccc3)Nc3ncnn32)cc1 (stereo unspecified) 8.21%
O=C(CCc1ccccc1)NNC(=O)c1ccc(Br)cc1 5.47%
CCCC(=O)Nc1nc2ccc(NC(=O)c3c(F)c(F)c(OC)c(F)c3F)cc2s1 9.11%
COc1cc(C(=O)NCc2nnc(SCC(=O)Nc3nc4ccc(C)cc4s3)o2)cc(OC)c1OC 8.22%
O=C(CSc1ccc(-c2ccc(-n3cccn3)cc2)nn1)Nc1ccc([N+](=O)[O-])cc1 8.16%
COC(=O)C(C)N(C#N)c1nc(C)nc(C)n1 (stereo unspecified) 10.4%
O=C(Nc1ccccc1F)c1ccccc1-c1ccccc1 4.47%
CCOCCc1c(O)nc(SCC(=O)NCc2ccco2)[nH]c1=O 7%
O=c1[nH]cnc2c1c(-c1ccccc1)cn2-c1ccc(F)cc1 10.9%
